According to PubChem BioAssay (EPA / NIEHS):
Results filed as inconclusive are left out. The source made the active and inactive calls. The calls were made as follows, unless noted: active = hit-call score of the fitted dose curve at least 0.9, where 1 is the maximum; inconclusive = response in the unintended direction; inactive = score below 0.9.

Tests used:
[1] = TOX21_p53_BLA_p2_viability: Viability Assessment in the Tox21 HCT-116 p53 Agonism Beta-lactamase Assay, Phase 2 (AID 2283591);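 also: actives lower the ATP signal meaning cytotoxicity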
In short: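 Cytotoxicity readout: CellTiter-Glo ATP luminescence, 30 min at room temperature, after the beta-lactamase read. Cells were HCT116 exposed 16 h at 37C to compounds pin-transferred at 217-fold dilution from DMSO stocks.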

[2] = biological target: Cellular tumor antigen p53 (Homo sapiens) (UniProt P04637); assay: TOX21_p53_BLA_p2_ratio: Tox21 HCT-116 p53 Agonism Beta-lactamase Assay, Ratio, Phase 2 (AID 2283592)
Sequence of Cellular tumor antigen p53 (Homo sapiens) (P04637 whole entry, looked up): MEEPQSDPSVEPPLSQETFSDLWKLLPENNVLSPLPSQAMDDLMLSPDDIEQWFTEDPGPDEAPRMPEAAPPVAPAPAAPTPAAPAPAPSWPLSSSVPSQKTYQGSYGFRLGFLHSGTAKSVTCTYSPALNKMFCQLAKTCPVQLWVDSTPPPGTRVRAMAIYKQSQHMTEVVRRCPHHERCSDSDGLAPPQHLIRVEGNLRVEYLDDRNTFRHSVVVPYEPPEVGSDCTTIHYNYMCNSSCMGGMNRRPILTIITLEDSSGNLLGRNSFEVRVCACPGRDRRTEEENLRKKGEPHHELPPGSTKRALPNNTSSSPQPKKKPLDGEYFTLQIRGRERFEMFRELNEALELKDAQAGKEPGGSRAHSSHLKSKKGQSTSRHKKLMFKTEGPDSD
In short: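 Readout: blue/green (460/530 nm) FRET emission ratio after 2 h CCF4-AM loading at room temperature, excitation 405 nm. HCT116 p53 bla cells, 16 h compound exposure at 37C, 5% CO2; agonist direction fitted against DMSO baseline.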

[3] = TOX21_p53_BLA_p3_viability: Viability Assessment in the Tox21 HCT-116 p53 Agonism Beta-lactamase Assay, Phase 3 (AID 2283593);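 also: cells exposed to compound for 16 h before reading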
In short: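 Cellular ATP was quantified by CellTiter-Glo luminescence, read after 30 min at room temperature. Beforehand, HCT116 cells (4000/well) received compound 5 h post-seeding, 217-fold diluted from DMSO, then incubated 16 h at 37C.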

[4] = biological target: Cellular tumor antigen p53 (Homo sapiens) (UniProt P04637); assay: TOX21_p53_BLA_p3_ratio: Tox21 HCT-116 p53 Agonism Beta-lactamase Assay, Ratio, Phase 3 (AID 2283596)
In short: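 Cells were seeded at 4000/well, rested 5 h at 37C, then dosed with DMSO compound solutions (217-fold dilution) for 16 h. CCF4-AM substrate was loaded for 2 h at room temperature, and the 460/530 nm emission ratio was fitted for gain of signal versus DMSO.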

[5] = TOX21_p53_BLA_p4_viability: Viability Assessment in the Tox21 HCT-116 p53 Agonism Beta-lactamase Assay, Phase 4 (AID 2283597);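 also: hits lower the luminescence signal meaning cytotoxicity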
In short: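 ATP content by CellTiter-Glo luminescence, 30 min RT, read after the beta-lactamase ratio step. Cells: HCT116, 4000/well, compound added after 5 h, exposure 16 h at 37C. Signal loss = reduced viability.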

[6] = biological target: Cellular tumor antigen p53 (Homo sapiens) (UniProt P04637); assay: TOX21_p53_BLA_p5_ratio: Tox21 HCT-116 p53 Agonism Beta-lactamase Assay, Ratio, Phase 5 (AID 2283599)
In short: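 Beta-lactamase reporter ratio (blue 460 nm over green 530 nm, 405 nm excitation) after 2 h CCF4-AM loading, in HCT-116 cells exposed 16 h at 37 C to compounds pinned at 217-fold dilution. Increases relative to DMSO baseline scored.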

[7] = biological target: Cellular tumor antigen p53 (Homo sapiens) (UniProt P04637); assay: TOX21_p53_BLA_p4_ratio: Tox21 HCT-116 p53 Agonism Beta-lactamase Assay, Ratio, Phase 4 (AID 2283601)
In short: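 Signal is the blue/green (460nm/530nm) ratio of cleaved versus uncleaved CCF4-AM substrate, read after 2 h substrate loading. Cells were HCT116 carrying the p53-responsive beta-lactamase reporter, dosed 16 h at 37C, 5% CO2; CellTiter-Glo measured in parallel.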

[8] = TOX21_p53_BLA_p5_viability: Viability Assessment in the Tox21 HCT-116 p53 Agonism Beta-lactamase Assay, Phase 5 (AID 2283600)
In short: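 ATP luminescence (CellTiter-Glo, 30 min, RT) served as the viability read-out, with loss of signal indicating cytotoxicity. Compounds in DMSO were pinned at a 217-fold dilution onto 4000 cells/well and incubated 16 h, 37C.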

[9] = CCTE_Shafer_MEA_dev_firing_rate_mean: CCTE's Neural Network Formation Assay for Mean Firing Rate, Shafer Lab (AID 2284031; active = hit-call score of the fitted dose curve at least 0.9, where 1 is the maximum; inactive = score below 0.9)
In short: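 Read-out: spike count/recording length, averaged over active electrodes, then AUC across days 5, 7, 9, 12. Rat cortical cultures on MEA; continuous 12-day exposure, media and treatment renewed DIV 5, 9; DMSO baseline.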

[10] = CCTE_Shafer_MEA_dev_per_burst_spike_percent: CCTE's Neural Network Formation Assay for Percent of Spikes in a Burst, Shafer Lab (AID 2284032; active = hit-call score of the fitted dose curve at least 0.9, where 1 is the maximum; inactive = score below 0.9)
In short: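 Value is trapezoidal AUC over recordings on days 5, 7, 9 and 12 of the well-mean fraction of spikes falling in single-electrode bursts; rat cortical cultures exposed continuously from plating, treatment renewed DIV 5 and 9, fitted downward against DMSO.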

[11] = CCTE_Shafer_MEA_dev_burst_rate: CCTE's Neural Network Formation Assay for Burst Rate, Shafer Lab (AID 2284042; active = hit-call score of the fitted dose curve at least 0.9, where 1 is the maximum; inactive = score below 0.9)
In short: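 Cells plated, treated day 0; recorded DIV 5, 7, 9, 12; fed and re-treated DIV 5, 9. Endpoint: bursts per recording time, active-electrode well mean, trapezoidal AUC, fitted in decreasing direction against DMSO baseline.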

[12] = CCTE_Shafer_MEA_dev_per_burst_interspike_interval: CCTE's Neural Network Formation Assay for Burst Interspike Interval, Shafer Lab (AID 2284044; active = hit-call score of the fitted dose curve at least 0.9, where 1 is the maximum; inactive = score below 0.9)
In short: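 Readout is the average time between spikes inside single-electrode bursts, taken as a well mean across bursting electrodes. Cortical neurons from rat developed networks on MEA plates under continuous 12-day exposure; recordings on days 5, 7, 9 and 12 were integrated by trapezoidal AUC.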

[13] = CCTE_Shafer_MEA_dev_burst_duration_mean: CCTE's Neural Network Formation Assay for Mean Burst Duration, Shafer Lab (AID 2284045; active = hit-call score of the fitted dose curve at least 0.9, where 1 is the maximum; inactive = score below 0.9)
In short: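 Mean single-electrode burst duration (first to last spike), averaged over bursting electrodes per well, then integrated as area-under-curve across recordings at days 5, 7, 9 and 12. Rat cortical cultures on MEAs, compound present from plating, refreshed at feeds.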

[14] = CCTE_Shafer_MEA_dev_interburst_interval_mean: CCTE's Neural Network Formation Assay for Mean Interburst Interval, Shafer Lab (AID 2284046; active = hit-call score of the fitted dose curve at least 0.9, where 1 is the maximum; inactive = score below 0.9;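 also: well-mean interburst interval of bursting electrodes as AUC over four recording days; curve fitted for decrease in interburst interval relative to DMSO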)
In short: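 Developing rat cortical networks on 48-well MEAs receive compound from the day of plating. Burst intervals from each active electrode are averaged per well, and AUC over the recording days is fitted in the negative direction against DMSO.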

[15] = CCTE_Shafer_MEA_dev_inter_network_spike_interval_mean: CCTE's Neural Network Formation Assay for Mean Inter-network Spike Interval, Shafer Lab (AID 2284047; active = hit-call score of the fitted dose curve at least 0.9, where 1 is the maximum; inactive = score below 0.9)
In short: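 Rat cortical cultures, 1.5 x 10^5 cells/well on 48-well MEA plates; continuous exposure days 0–12, medium and compound refreshed DIV 5, 9. Mean time between consecutive network-spike peaks; AUC across DIV 5/7/9/12; DMSO baseline, negative fitting direction.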

[16] = CCTE_Shafer_MEA_dev_network_spike_number: CCTE's Neural Network Formation Assay for Number of Network Spikes, Shafer Lab (AID 2284048; active = hit-call score of the fitted dose curve at least 0.9, where 1 is the maximum; inactive = score below 0.9)
In short: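 Number of network spikes (coordinated firing across electrodes) recorded on days 5, 7, 9 and 12 and summarised as area under the curve. Rat cortical cultures on MEA, continuous compound exposure with full medium/treatment exchange at DIV 5 and 9.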

[17] = CCTE_Shafer_MEA_dev_spike_duration_mean: CCTE's Neural Network Formation Assay for Mean Spike Duration, Shafer Lab (AID 2284051; active = hit-call score of the fitted dose curve at least 0.9, where 1 is the maximum; inactive = score below 0.9;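 also: mean network spike duration pooled as area under curve over DIV 5 to 12 recordings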)
In short: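 Readout is the average length of network spikes, clustered firing across electrodes, summed over DIV 5, 7, 9 and 12 as area under the curve. Neurons from rat cortex developed networks on MEA plates under continuous 12-day exposure.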

[18] = CCTE_Shafer_MEA_dev_network_spike_duration_std: CCTE's Neural Network Formation Assay for Standard Deviation of Network Spike Duration, Shafer Lab (AID 2284052; active = hit-call score of the fitted dose curve at least 0.9, where 1 is the maximum; inactive = score below 0.9;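 also: hits are decreases in network spike duration SD versus DMSO vehicle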)
In short: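 Read-out is the trapezoidal area-under-the-curve across recordings made on days 5, 7, 9 and 12, fitted in the negative direction against DMSO baseline. Neurons were primary rat cortical cells treated from day 0, with treatment renewed at each feed.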

[19] = CCTE_Shafer_MEA_dev_per_network_spike_spike_number_mean: CCTE's Neural Network Formation Assay for Mean Number of Spikes in a Network Spike, Shafer Lab (AID 2284053; active = hit-call score of the fitted dose curve at least 0.9, where 1 is the maximum; inactive = score below 0.9)
In short: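 Continuous twelve-day exposure of developing rat cortical networks grown over 16 microelectrodes per well; spontaneous firing is captured at four time points, and the per-network-spike spike number is integrated over development by trapezoidal AUC.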

[20] = CCTE_Shafer_MEA_dev_per_network_spike_spike_percent: CCTE's Neural Network Formation Assay for Percent of Spikes in a Network Spike, Shafer Lab (AID 2284054; active = hit-call score of the fitted dose curve at least 0.9, where 1 is the maximum; inactive = score below 0.9)
In short: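 Metric: fraction of spikes falling in a 0.05 s window at network-spike peaks. Recordings were made on days 5, 7, 9 and 12 and collapsed by trapezoidal AUC. Cultures were rat cortical neurons on MEA plates, dosed continuously from plating, re-dosed at media changes.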

[21] = CCTE_Shafer_MEA_dev_LDH: CCTE's Lactate Dehydrogenase Assay for Cytotoxicity in the Neural Network Formation Assay, Shafer Lab (AID 2284068);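 also: exposure for twelve days from plating with re-dosing on DIV 5 and 9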
In short: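 Cytotoxicity companion to network-formation recordings: rat cortical neurons received compound over 12 days of development, re-dosed at DIV 5 and 9 feeds. Viability was inferred from LDH enzyme activity relative to DMSO.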

[22] = CCTE_Shafer_MEA_dev_mutual_information_norm: CCTE's Neural Network Formation Assay for Mutual Information Normalization, Shafer Lab (AID 2284091; active = hit-call score of the fitted dose curve at least 0.9, where 1 is the maximum; inactive = score below 0.9)
In short: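 Shared information across electrodes, tracked on days 5, 7, 9 and 12 of network development and collapsed as trapezoidal area under the curve. Rat cortical cultures were treated continuously from plating, with treatment renewed at feeds on DIV 5 and 9; DMSO baseline, negative-direction fit.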

[23] = CCTE_Shafer_MEA_dev_correlation_coefficient_mean: CCTE's Neural Network Formation Assay for Mean Correlation Coefficient, Shafer Lab (AID 2284093; active = hit-call score of the fitted dose curve at least 0.9, where 1 is the maximum; inactive = score below 0.9)
In short: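 Read-out: well-mean correlation coefficient of spike trains between electrode pairs, collapsed over four recording days as trapezoidal area-under-the-curve. Developing rat cortical neuron networks grown on MEAs received test chemical continuously from plating.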

Measured: AC50

CC(=O)Nc1cc([As](=O)(O)O)ccc1O
inactive: [1] | [2] | [3] | [4] | [5] | [6] | [7]

CCCCCCCCCCCCCC[P+](CCCCCC)(CCCCCC)CCCCCC (tested in a mixture with another compound)
active: [1] 11.7 µM | [2] 21.4 µM | [3] 24.1 µM | [4] 33.5 µM | [6] 46.8 µM | [8] 15.2 µM

O=C(Nc1ccccc1)N(Cc1ccc(Cl)cc1)C1CCCC1
inactive: [1] | [2] | [3] | [4] | [6] | [8] | [7]

C=CC1CC=CCC1 (centres undefined)
inactive: [1] | [2] | [3] | [4] | [6]

Oc1c(Cl)c(Cl)cc(Cl)c1Cl
inactive: [1] | [3] | [5]
active: [2] 12.2 µM | [4] 13.4 µM | [6] 18.7 µM | [7] 22.6 µM

O=C(O)c1ccccn1
inactive: [1] | [2] | [3] | [4] | [5] | [8] | [7]

CN1C(=O)NC(=O)C(C)(C2=CCCCC2)C1=O (centres undefined)
inactive: [1] | [2] | [3] | [4] | [6] | [8] | [7]

CCC1(c2ccccc2)C(=O)NC(=O)NC1=O
not listed: [7]
inactive: all other assays above

O=c1c2ccccc2[se]n1-c1ccccc1
inactive: [1] | [2] | [3] | [4] | [5] | [6] | [7]

NC(=O)CS(=O)C(c1ccccc1)c1ccccc1 (centres undefined)
inactive: [1] | [2] | [3] | [4] | [6] | [8]

C[C@]12C[C@H]3S[C@H]3C[C@@H]1CC[C@@H]1[C@@H]2CC[C@]2(C)[C@@H](O)CC[C@@H]12
inactive: [1] | [2] | [3] | [4] | [5] | [8]

Clc1ccc([C@@H]2C[C@H]3CC[C@@H]2N3)cn1
inactive: [1] | [2] | [3] | [4] | [5] | [6] | [7]
